Laboratory results: PubChem BioAssay
Calls of active or inactive are those of the source.

Experiments:
[1] = tested on: Plasmodium falciparum Sir2 (PF13_0152, Sir2A); assay: pfSir2 binders on small-molecule microarrays, primary screen, biochemical, small-molecule microarray, 635 nm fluorescence (AID 1098); settings: small-molecule microarray binding, fluorescence 635 nm; higher = more signal;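 note: score merges spot fluorescence intensity with its signal-to-noise ratio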
[2] = small-molecule microarray binders of probe aDKK1, primary screen, biochemical, biotinylated probe, 635/667 nm fluorescence (AID 1099); settings: higher = more signal;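 note: score merges 667nm spot fluorescence with signal to noise across triplicate slides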
[3] = small-molecule microarray binders of probe aCHRDL2, primary screen, biochemical, biotinylated probe, 635/667 nm fluorescence (AID 1100); settings: higher = more signal
[4] = splicing luciferase reporter signal modulators, primary screen, spliceosome inhibition project, cell-based, HEK293, splice +/- reporter (AID 1101); settings: luminescence, 24 h, higher = more signal, called active from +8 up or from −8 down;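 note: HEK293 cells carrying a splicing-competent luciferase reporter gene; test concentration not given here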
[5] = biological target: Fibroblast growth factor 10 (Homo sapiens) (UniProt O15520); assay: FGF10 binders on small-molecule microarrays, primary screen, biochemical, small-molecule microarray, 635 nm fluorescence (AID 1102); settings: FGF10 binding, fluorescence 635 nm, higher = more signal
Chain of Fibroblast growth factor 10 (Homo sapiens) (O15520 whole entry, looked up): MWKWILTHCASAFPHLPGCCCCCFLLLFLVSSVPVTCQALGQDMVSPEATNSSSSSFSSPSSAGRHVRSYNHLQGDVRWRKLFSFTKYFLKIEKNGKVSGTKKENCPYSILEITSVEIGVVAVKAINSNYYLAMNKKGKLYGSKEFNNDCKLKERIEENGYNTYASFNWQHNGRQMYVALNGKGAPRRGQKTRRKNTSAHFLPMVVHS

[6] = tested on: glycogen synthase kinase-3 (GSK3A per assay name; protocol says GSK3B); assay: GSK3 binders on small-molecule microarrays, primary screen, biochemical, small-molecule microarray, 635 nm fluorescence, GSK3A (AID 1103); settings: small-molecule microarray binding, fluorescence 635 nm; higher = more signal; note: the record names both GSK3A and GSK3B
[7] = biological target: Epidermal growth factor receptor (Homo sapiens) (UniProt P00533); assay: EGFR binders on small-molecule microarrays, primary screen, biochemical, small-molecule microarray, 635 nm fluorescence (AID 1104); settings: EGFR binding, higher = more signal;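 note: score merges 667 nm emission intensity with spot signal to noise over triplicate slides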
Chain of Epidermal growth factor receptor (Homo sapiens) (P00533 whole entry, looked up): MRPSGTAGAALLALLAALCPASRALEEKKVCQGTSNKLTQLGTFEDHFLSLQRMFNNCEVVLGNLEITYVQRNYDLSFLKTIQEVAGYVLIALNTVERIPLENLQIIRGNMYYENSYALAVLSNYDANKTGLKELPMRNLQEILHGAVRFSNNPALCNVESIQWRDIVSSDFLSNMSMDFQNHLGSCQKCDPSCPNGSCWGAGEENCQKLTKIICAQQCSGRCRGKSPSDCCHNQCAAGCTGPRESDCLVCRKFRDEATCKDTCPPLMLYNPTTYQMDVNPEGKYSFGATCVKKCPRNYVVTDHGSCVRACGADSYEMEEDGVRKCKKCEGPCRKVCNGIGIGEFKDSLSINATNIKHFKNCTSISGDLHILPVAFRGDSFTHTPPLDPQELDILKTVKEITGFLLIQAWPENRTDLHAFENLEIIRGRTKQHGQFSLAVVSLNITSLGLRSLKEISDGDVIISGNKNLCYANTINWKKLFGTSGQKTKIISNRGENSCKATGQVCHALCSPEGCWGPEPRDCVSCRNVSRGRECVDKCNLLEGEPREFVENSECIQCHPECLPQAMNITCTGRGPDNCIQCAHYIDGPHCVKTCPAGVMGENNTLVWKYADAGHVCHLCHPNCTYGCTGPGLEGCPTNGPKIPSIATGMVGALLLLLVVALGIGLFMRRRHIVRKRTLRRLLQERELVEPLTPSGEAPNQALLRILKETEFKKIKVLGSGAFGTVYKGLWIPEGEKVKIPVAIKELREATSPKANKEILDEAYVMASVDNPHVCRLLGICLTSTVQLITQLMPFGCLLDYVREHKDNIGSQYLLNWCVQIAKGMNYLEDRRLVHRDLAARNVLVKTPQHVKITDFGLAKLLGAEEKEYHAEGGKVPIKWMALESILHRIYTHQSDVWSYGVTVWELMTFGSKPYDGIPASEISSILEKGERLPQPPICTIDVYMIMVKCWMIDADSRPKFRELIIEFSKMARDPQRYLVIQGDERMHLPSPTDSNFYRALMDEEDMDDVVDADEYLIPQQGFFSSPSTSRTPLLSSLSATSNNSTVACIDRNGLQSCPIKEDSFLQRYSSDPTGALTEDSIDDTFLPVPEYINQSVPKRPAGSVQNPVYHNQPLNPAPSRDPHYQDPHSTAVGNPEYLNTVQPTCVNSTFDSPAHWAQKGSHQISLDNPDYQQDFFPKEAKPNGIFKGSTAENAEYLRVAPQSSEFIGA

[8] = biological target: Follistatin-related protein 3 (Homo sapiens) (UniProt O95633); assay: FSTL3 binders on small-molecule microarrays, primary screen, biochemical, small-molecule microarray, 635 nm fluorescence (AID 1105); settings: FSTL3 binding, higher = more signal;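 note: score merges emission near 667 nm and signal to noise per printed spot across three slides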
Chain of Follistatin-related protein 3 (Homo sapiens) (O95633 whole entry, looked up): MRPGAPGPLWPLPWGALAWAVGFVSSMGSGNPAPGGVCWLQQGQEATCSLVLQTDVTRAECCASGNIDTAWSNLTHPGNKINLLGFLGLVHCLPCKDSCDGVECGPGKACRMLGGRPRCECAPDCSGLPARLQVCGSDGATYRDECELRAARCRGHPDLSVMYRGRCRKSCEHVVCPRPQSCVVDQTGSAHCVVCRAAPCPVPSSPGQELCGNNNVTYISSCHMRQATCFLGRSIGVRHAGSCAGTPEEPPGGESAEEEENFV

[9] = biological target: Dickkopf-related protein 1 (Homo sapiens) (UniProt O94907); assay: DKK1 binders on small-molecule microarrays, primary screen, biochemical, small-molecule microarray, 635 nm fluorescence scan (AID 1106); settings: DKK1 binding, higher = more signal;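 note: score merges emission near 667 nm with signal to noise over three replicate slides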
Chain of Dickkopf-related protein 1 (Homo sapiens) (O94907 whole entry, looked up): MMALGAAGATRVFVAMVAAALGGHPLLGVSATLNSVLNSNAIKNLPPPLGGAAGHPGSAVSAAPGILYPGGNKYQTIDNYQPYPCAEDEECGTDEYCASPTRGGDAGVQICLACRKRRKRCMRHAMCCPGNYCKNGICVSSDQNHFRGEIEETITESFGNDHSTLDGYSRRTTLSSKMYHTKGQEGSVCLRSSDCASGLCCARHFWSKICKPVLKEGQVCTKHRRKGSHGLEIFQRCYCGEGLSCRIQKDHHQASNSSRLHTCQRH

[10] = tested on: Inhibin beta A chain (activin A); assay: INHBA (activin A) binders on microarrays, primary screen, biochemical, small-molecule microarray, 635 nm fluorescence scan (AID 1107); settings: small-molecule microarray binding, higher = more signal;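 note: mouse activin A protein probed at 4.33 µg/mL on printed slides; score merges bound-protein fluorescence near 667 nm with spot signal-to-noise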
[11] = tested on: Human papillomavirus type 1a protein E7 (residues 44-93); assay: HPV1a E7 fragment binders on microarrays, primary screen, biochemical, small-molecule microarray, residues 44-93, 635 nm fluorescence (AID 1108); settings: small-molecule microarray binding, fluorescence 635 nm; higher = more signal;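 note: E7 fragment applied at 1 µg/mL in TBST for 1 h at 4 C; score combines spot fluorescence with its signal to noise ratio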
[12] = modulators of HCV replicon luciferase signal, primary screen, HCV replication inhibitor project, Huh7 cells, luciferase reporter (AID 1109); settings: 48 h, higher = more signal;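 note: huh7 hepatoma cells harbouring a luciferase neomycin HCV replicon reporter; luciferase luminescence as measure of HCV replicon replication; test concentration not given here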
[13] = biological target: Left-right determination factor 2 (Homo sapiens) (UniProt O00292); assay: LEFTY2 binders on small-molecule microarrays, primary screen, biochemical, small-molecule microarray, 635 nm fluorescence scan (AID 1110); settings: LEFTY2 binding, higher = more signal
Chain of Left-right determination factor 2 (Homo sapiens) (O00292 whole entry, looked up): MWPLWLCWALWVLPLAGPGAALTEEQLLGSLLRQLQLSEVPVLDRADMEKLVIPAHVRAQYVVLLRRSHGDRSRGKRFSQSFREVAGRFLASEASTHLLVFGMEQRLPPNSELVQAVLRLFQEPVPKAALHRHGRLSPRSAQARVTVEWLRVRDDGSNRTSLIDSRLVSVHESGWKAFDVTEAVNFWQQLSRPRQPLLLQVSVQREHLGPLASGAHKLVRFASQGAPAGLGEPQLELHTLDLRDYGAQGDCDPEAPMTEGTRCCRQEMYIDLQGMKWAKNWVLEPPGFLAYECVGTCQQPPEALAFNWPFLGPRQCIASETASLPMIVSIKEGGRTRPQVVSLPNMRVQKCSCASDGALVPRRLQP

[14] = biological target: Calmodulin-1 (Homo sapiens) (UniProt P0DP23); assay: CALM1 binders on microarrays, EGTA buffer, profiling panel, biochemical, small-molecule microarray, Cy5-labelled CALM1 (AID 1111); settings: Cy5-CALM1 binding fluorescence, higher = more signal;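 note: labelled calmodulin applied in Tris saline Tween buffer holding calcium plus EGTA and DTT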
[15] = biological target: Calmodulin-1 (Homo sapiens) (UniProt P0DP23); assay: calcium-bound CALM1 binders on microarrays, profiling panel, artefact control for SMM control-protein annotation, biochemical, small-molecule microarray, Cy5-labelled CALM1, plus calcium (AID 1112); settings: Cy5-CALM1 binding fluorescence, higher = more signal;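 note: score merges spot fluorescence with signal to noise from triplicate slides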
[16] = small-molecule microarray binders of probe aWnt5a, primary screen, biochemical, biotinylated probe, 635/667 nm fluorescence (AID 1113); settings: higher = more signal;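 note: score merges 667 nm fluorescence intensity with signal-to-noise per printed feature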
[17] = small-molecule microarray binders of probe aShh, primary screen, biochemical, biotinylated probe, 635/667 nm fluorescence (AID 1114); settings: higher = more signal;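 note: probe is biotin-labelled aShh protein from a stem cell growth factor screen; measures binding of labelled protein to compounds printed on the slide; score merges feature fluorescence at 667 nm with signal-to-noise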
[18] = small-molecule microarray binders of probe aNog, primary screen, biochemical, biotinylated probe, 635/667 nm fluorescence (AID 1115); settings: higher = more signal;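 note: probe is biotinylated aNog protein used at 0.15 µg/mL for 1 h at 4 C; z-score combines 667 nm fluorescence of each spot with its signal to noise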
[19] = biological target: Torsin-1A-interacting protein 1 (Homo sapiens) (UniProt Q5JTV8); assay: LAP1 binders from COS7 cell lysate, primary screen, small-molecule microarray, 635/667 nm fluorescence (AID 1116); settings: COS7-hLAP1 lysate binding, 635 nm fluorescence, higher = more signal
Chain of Torsin-1A-interacting protein 1 (Homo sapiens) (Q5JTV8 whole entry, looked up): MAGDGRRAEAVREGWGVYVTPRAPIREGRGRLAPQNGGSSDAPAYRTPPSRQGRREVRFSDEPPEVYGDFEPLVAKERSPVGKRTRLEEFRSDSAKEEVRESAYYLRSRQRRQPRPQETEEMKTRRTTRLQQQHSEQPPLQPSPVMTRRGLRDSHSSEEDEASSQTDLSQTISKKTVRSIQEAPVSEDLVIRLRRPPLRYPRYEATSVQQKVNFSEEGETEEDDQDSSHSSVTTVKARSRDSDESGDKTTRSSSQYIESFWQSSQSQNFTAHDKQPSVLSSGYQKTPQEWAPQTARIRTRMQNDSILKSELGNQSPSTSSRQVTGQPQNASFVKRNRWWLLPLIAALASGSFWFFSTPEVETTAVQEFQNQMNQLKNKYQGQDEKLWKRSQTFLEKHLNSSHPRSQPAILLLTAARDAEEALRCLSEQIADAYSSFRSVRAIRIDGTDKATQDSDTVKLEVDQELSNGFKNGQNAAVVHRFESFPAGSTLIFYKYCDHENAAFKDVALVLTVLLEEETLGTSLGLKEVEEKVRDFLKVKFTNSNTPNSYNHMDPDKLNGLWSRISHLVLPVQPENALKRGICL

[20] = biological target: Alpha-bungarotoxin (Bungarus multicinctus) (UniProt P60615); assay: alpha-bungarotoxin binders on microarray, profiling panel, artefact control for SMM control protein annotation, biochemical, small-molecule microarray, Alexa647 label, 635/667 nm fluorescence (AID 1117); settings: alpha-BTX-A647 binding fluorescence, higher = more signal
Chain of Alpha-bungarotoxin (Bungarus multicinctus) (P60615 whole entry, looked up): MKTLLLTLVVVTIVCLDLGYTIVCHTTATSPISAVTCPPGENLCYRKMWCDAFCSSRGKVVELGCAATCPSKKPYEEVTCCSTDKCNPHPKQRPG

| Compound | composite z-score [1] | composite z-score [2] | composite z-score [3] | z-score [4] | composite z-score [5] | composite z-score [6] | composite z-score [7] | composite z-score [8] | composite z-score [9] | composite z-score [10] | composite z-score [11] | z-score [12] | composite z-score [13] | composite z-score [14] | composite z-score [15] | composite z-score [16] | composite z-score [17] | composite z-score [18] | composite z-score [19] | composite z-score [20] |
| --- | --- | --- | --- | --- | --- | --- | --- | --- | --- | --- | --- | --- | --- | --- | --- | --- | --- | --- | --- | --- |
| Cc1ccc(S[C@]2(C(=O)NCC(F)(F)F)CC(=O)N(Cc3ccccc3C(F)(F)F)[C@@H]2c2ccc(CO)cc2I)cc1 | 1.46 | -0.255 | 0.956 | -0.0164 (inactive) | -1.34 | -1.49 | -1.96 | -1.28 | -1.7 | 0.283 | -0.784 | -0.414 | -2.12 | -0.423 | -0.214 | -0.0944 | 0.0483 | -0.161 | -0.531 | 0.444 |
| O=C1OCC=C[C@H]2OC34C=CCN(Cc5ccccc5)C(=O)[C@H]3N(CCCCCCO)C(=O)[C@@H]4[C@@H]12 (stereo not given in full) | 1.82 | -0.305 | 0.777 | 0.148 (inactive) | -0.735 | -0.868 | -0.825 | -0.608 | -1.03 | 0.652 | -1.08 | 0.141 | -1.19 | -0.274 | 0.466 | -0.161 | -0.0396 | -0.302 | 2.46 | -0.367 |
| Cc1ccc(S[C@]2(C(=O)NCCCN(C)C)CC(=O)N(C3CCCCC3)[C@@H]2c2ccc(CO)cc2)cc1 | -0.0346 | 0.348 | 0.893 | 0.104 (inactive) | -0.89 | -0.464 | -0.674 | -0.811 | -0.774 | 0.83 | -0.246 | -2.51 | -0.992 | -0.596 | -0.677 | -0.129 | -0.0035 | -0.255 | -0.549 | -0.123 |
| O=C1OCCC=C[C@H]2OC34C=CCN(Cn5nnc6ccccc65)C(=O)[C@H]3N(CCCCCCO)C(=O)[C@@H]4C12 (stereo not given in full) | 1.8 | -0.0278 | 0.337 | 0.415 (inactive) | -0.893 | -0.357 | -1.23 | -0.822 | -1.03 | -0.157 | -0.607 | 0.333 | -1.51 | -0.204 | 0.646 | -0.208 | -0.179 | -0.142 | -0.0637 | -1.27 |
| O=C1O[C@@H](c2ccccc2)[C@@H](c2ccccc2)N2[C@@H](c3ccc(O)cc3)[C@]3(C(=O)Nc4ccc(C#CC5=CCCCC5)cc43)[C@@H](C(=O)NC[C@H](O)c3ccccc3)[C@H]12 | 1.12 | 0.603 | 0.757 | -1.41 (inactive) | 1.41 | 1.28 | 0.829 | 1.42 | 1.49 | 1.02 | 1.4 | -1.31 | 0.915 | 1.11 | 0.293 | 0.0964 | -0.0769 | 0.654 | 1.52 | 0.774 |
| COCC1=C2[C@@H](CCc3ccccc3)OB(O)C[C@@H]2[C@@H]2C(=O)C=CC(=O)[C@@H]2C1 | 0.367 | -0.0473 | -0.0343 | 1.2 (inactive) | 0.378 | 0.679 | 0.149 | 0.647 | 0.489 | 0.27 | 1.01 | -2.08 | 0.363 | 1.03 | 0.344 | -0.101 | 0.0684 | 0.26 | 0.236 | 1.43 |
| COCCOC(=O)N1C(=O)[C@@]2(c3cc(C#CC4=CCCCC4)ccc31)[C@H](C(N)=O)[C@H]1C(=O)O[C@H](c3ccccc3)[C@H](c3ccccc3)N1[C@@H]2c1ccccc1OCCO | 1.46 | 0.195 | 0.367 | -1.88 (inactive) | 1.24 | 1.32 | 0.32 | 0.733 | 0.707 | 0.455 | 0.22 | -3.15 | 0.423 | 0.994 | -0.121 | 0.0839 | 0.173 | 0.0157 | 1.25 | 1.69 |
| O=C(NCC(F)(F)F)[C@@H]1c2ccccc2C(=O)N(Cc2cc(F)cc(C(F)(F)F)c2)[C@H]1c1ccc(CO)cc1 | 0.251 | -0.0632 | 0.941 | 0.408 (inactive) | -0.788 | -0.587 | -1.12 | -1.29 | -1.39 | -0.53 | 0.463 | -0.661 | -1.53 | 0.152 | 0.712 | -0.096 | -0.0709 | -0.074 | -0.468 | -0.758 |
